# From PubChem
# Only some compounds are listed: those with a hit (about 1.4% of all), similar ones and a draw of the others.
# mIDH1 inhibitor: inhibitors of human mutant IDH1 R132H | IDH1-R132H enzyme, NADPH consumption, diaphorase/resazurin fluorescence | Potency, µM (highest dose often 76.6 µM), inactives show at the highest dose activity change, negative = inhibition, usual class: inhibitors | 0.093% of 390,000 active | AID 602179; further: potency means the concentration at half of the fitted maximal effect; on the % scale 0 is the no-effect control and ±100 the full control effect; nearly all actives have a fitted effect of over 65% in size
#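 IDH1-R132H (0.5 ug/mL dispensed) in pH 7.5 Tris buffer was preincubated 30 min with compound, then given a substrate mix of 0.016 mM NADPH and 2 mM alpha-KG for 80 min at room temperature; remaining NADPH was read by diaphorase/resazurin fluorescence.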
# rTrxR1 inhibitor: blocks rat thioredoxin reductase 1; O89049; recombinant rTrxR1, NADPH fluorescence consumption, selenite substrate; Potency, µM (series often up to 114 µM), for inactives: top-dose activity change, negative = inhibition, most hits filed as inhibitors; 1% of 390,000 active; AID 588453; further: potency means the concentration at half of the fitted maximal effect; on the % scale 0 is the no-effect control and ±100 the full control effect; nearly all actives have a fitted effect of over 65% in size
#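 Rat TrxR1 (90 nM in the dispensed reagent) was pre-reduced with 400 uM NADPH for 5 min at room temperature, then incubated with compound for 15 min. After 400 uM selenite was added, NADPH fluorescence (Ex 340/Em 450 nm) was followed for 8 min.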
# TrxR1 substrate: rat thioredoxin reductase 1 substrate activity | O89049 | purified TrxR1 substrate turnover, NADPH consumption readout | Potency, µM (doses to about 114 µM), for inactives: top-dose activity change, negative = substrate turnover | 0.01% of 390,000 active; further: potency means the concentration at half of the fitted maximal effect; on the % scale 0 is the no-effect control and ±100 the full control effect; nearly all actives have a fitted effect of over 50% in size
#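 Rat TrxR1, dispensed at 90 nM, was prereduced with 400 uM NADPH (final) for 5 min at ~22 deg C, then incubated with compound 15 min before 400 uM selenite. A first-read NADPH fluorescence drop versus no-compound background flagged substrates.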
# LDHA inh: blocks human lactate dehydrogenase A. activity change, % (values are at about 110 or 230 µM). purified LDHA, NADH/diaphorase-resazurin fluorescence; hits give low values. 0.15% of 480,000 active; in the data active means activity change below about -30%; inconclusive means mostly about -25% to -30%;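 further: plate controls were DMSO wells for no effect and wells without enzyme for full effect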
#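 Human LDH5 at 2 nM final in Tris HCl pH 7.4 with 0.06 mM NADH and 0.2 mM pyruvate, reacted 5 minutes at room temperature. Remaining NADH coupled via diaphorase/resazurin; resorufin fluorescence read at 0 and 20 minutes, normalized to enzyme-free and DMSO wells.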
# GLS inh: blocks human kidney-isoform glutaminase activity; O94925; GLS enzymatic activity, qHTS titration; Potency, µM (series often up to 45.5 µM), inactives show at the highest dose activity change, negative = inhibition, hits mostly inhibitors; 0.21% of 410,000 active; further: potency means the concentration at half of the fitted maximal effect; on the % scale 0 is the no-effect control and ±100 the full control effect
# Target sequence (O94925 whole entry, looked up, canonical isoform): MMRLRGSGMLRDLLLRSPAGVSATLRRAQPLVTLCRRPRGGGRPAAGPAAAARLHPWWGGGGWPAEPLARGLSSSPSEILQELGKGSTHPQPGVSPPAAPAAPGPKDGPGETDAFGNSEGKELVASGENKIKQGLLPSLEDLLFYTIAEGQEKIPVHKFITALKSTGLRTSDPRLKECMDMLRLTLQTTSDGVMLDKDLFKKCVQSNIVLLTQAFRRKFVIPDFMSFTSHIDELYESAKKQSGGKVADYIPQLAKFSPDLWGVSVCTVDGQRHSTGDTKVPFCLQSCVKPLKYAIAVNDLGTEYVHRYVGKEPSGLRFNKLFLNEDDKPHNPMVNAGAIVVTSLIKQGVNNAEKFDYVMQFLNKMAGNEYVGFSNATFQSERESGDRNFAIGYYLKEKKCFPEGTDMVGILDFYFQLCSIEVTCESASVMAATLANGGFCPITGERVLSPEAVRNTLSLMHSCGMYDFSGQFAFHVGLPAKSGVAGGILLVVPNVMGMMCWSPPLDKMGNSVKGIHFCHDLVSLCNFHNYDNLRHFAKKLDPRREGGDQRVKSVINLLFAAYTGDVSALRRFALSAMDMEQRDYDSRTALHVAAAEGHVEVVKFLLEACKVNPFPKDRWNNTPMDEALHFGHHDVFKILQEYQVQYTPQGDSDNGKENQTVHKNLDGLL
#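 Coupled fluorescence readout: glutamate oxidase/HRP/Amplex Red detect glutamate formed by hKGA from L-glutamine (1 mM solution added). Buffer 45 mM KH2PO4 pH 8.2, 0.02% Tween-20; reads at t0 and 30 min RT.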
# PKM2 act: activators of human pyruvate kinase M2; AID 1631; Potency, µM (titrated, usually from 57.5 µM), without a hit: top-dose activation, actives largely listed as activators; purified PKM2, Kinase-Glo ATP luminescence, activation; response scale: 0% is enzyme alone, no compound; P14618; 0.34% of 260,000 active; further: potency means the concentration at half of the fitted maximal effect; on the % scale 0 is the no-effect control and ±100 the full control effect; nearly all actives have a fitted effect of over 55% in size
#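 ATP formation by purified human PK-M2, quantified via coupled luciferase luminescence after 1 h at room temperature with 0.1 mM ADP and 0.5 mM PEP final.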
# IDH1 autofl: autofluorescence interference, mutant IDH1 hit counter-screen; shares compounds with mIDH1 inhibitor; inhibition of signal, % at 51.2 µM; Resorufin detection reagent fluorescence interference, cell-free; 750 tested, under 10 active;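 further: 0% = wells with normal resorufin and full inhibition = wells lacking resorufin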
# WT IDH1 inh: wild-type IDH1 (human) inhibition counterscreen. Potency, µM (highest dose often 115 µM), without a hit: top-dose activity change, negative = inhibition, most hits filed as inhibitors. WT IDH1 enzyme, NADPH diaphorase/resazurin fluorescence. 9% of 750 active. shares compounds with mIDH1 inhibitor;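 further: potency means the concentration at half of the fitted maximal effect; 0% = full WT IDH1 enzyme control and full inhibition = no enzyme wells; nearly all actives have a fitted effect of over 55% in size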
# mIDH1 confirm: inhibits human mutant IDH1 enzyme in cherrypick confirmation. shares compounds with mIDH1 inhibitor. IDH1 R132H enzyme, NADPH diaphorase/resazurin fluorescence. Potency, µM (doses to about 76.6 µM), for inactives: at the highest dose activity change, negative = inhibition, hits mostly inhibitors. 83% of 750 active. AID 624002; further: potency means the concentration at half of the fitted maximal effect; nearly all actives have a fitted effect of over 50% in size
# An asterisk follows results filed as active; ? = inconclusive; . = no result given; [ ] = remark or other dose. Unless noted, the call rests on the fitted dose curve; in most records, active means well fitted curve in the direction sought with a large enough effect; inconclusive means small, poorly fitted or top-dose-only effect, or another doubt; inactive means no such curve, though single readings can be large; an effect the other way counts as inactive or inconclusive.
SMILES,mIDH1 inhibitor,rTrxR1 inhibitor,TrxR1 substrate,LDHA inh,GLS inh,PKM2 act,IDH1 autofl,WT IDH1 inh,mIDH1 confirm
CSC1=NC(=O)/C(=C\c2cccc3ccccc23)S1,58.5µM*,34.5%[57.1 µM],-10.8%,-16.9,-1.2%,-8.6%,-5.4,70.8µM*,22.4µM*
Cc1ccccc1C(=O)NC1CCCCC1C (stereo not given),.,.,.,5.0,.,.,.,.,.
CN(CC(=O)Nc1c(Cl)cccc1Cl)C(=O)c1ccc2ccccc2n1,2.8%,1.3%,2.8%,-6.8,1.3%,.,.,.,.
Cc1cc(C)nc(SC(C(=O)c2ccccc2)c2ccccc2)n1 (stereo not given),.,.,.,5.1,.,.,.,.,.
CCOC(=O)c1c(NC(=O)CN2CCOCC2)sc2c1CCCC2,26.1µM*,-26.6%,-10.9%,8.2,5.0%,-9.0%,-7.3,-9.6%,20µM*
COC(=O)C1CCN(Cc2cc(=O)oc3cc(C)c(C)cc23)CC1,.,.,.,4.5,.,.,.,.,.
Cc1ccc(C)c(S(=O)(=O)Nc2nc3ccccc3nc2Nc2ccc(C(=O)O)cc2)c1,.,.,.,-2.8,.,.,.,.,.
CC(=O)c1sc(NC(=O)C=C(C)C)nc1C,4.7%,2.6%,-5.8%,-13.9,0.3%,-11.4%,.,.,.
Cc1cccc(Nc2nc3c(c(=O)[nH]c(=O)n3C)n2CC(=O)O)c1C,.,.,.,6.7,.,.,.,.,.
O=C(O)C1Nc2c(C(F)(F)F)ccc(Cl)c2C2C=CCC12 (stereo not given),-9.8%,?,3.3%[2.29 µM],2.0,-23.5%,.,.,.,.
COc1ccc(SCC(=O)Nc2ccc(C(=O)N(C)C)cc2)cc1,.,.,.,0.2,.,.,.,.,.
COc1ccc(C2=NN(C(=O)c3cccs3)C(c3ccc4nccnc4c3)C2)cc1 (stereo not given),.,.,.,-15.4,.,.,.,.,.
CCOc1ccccc1N(C(=O)c1snc(C(N)=O)c1N)C(CC)C(=O)NC1CCCC1 (stereo not given),25.6%,14.9%,8.6%,-0.1,-0.2%,-0.9%,.,.,.
COc1cc(Cl)c(C)cc1NC(=O)c1ccc2c(SCC(=O)O)c3c(nc2c1)CCCC3,?,23.6%[57.1 µM],1.5%[57.1 µM],-7.7,151.0%,-1.8%,5.0,?,28.2µM*
Cc1ccccc1C1CCCN1CC(=O)N(CCC#N)c1ccccc1F (stereo not given),.,.,.,11.1,.,.,.,.,.
CCOC(=O)c1ccc(N2C(=O)c3[nH]nc(-c4ccccc4)c3C2c2cccs2)cc1 (stereo not given),?,25.4%,-2.7%,-9.3,-9.6%,.,2.2,11.1%,-13.7%
CCC1C2CN(C(C)=O)CC=C2C(C#N)=C(N)C1(C#N)C#N (stereo not given),?,?,10.6%,6.3,1.0%,1.1%,-7.7,37.5%,44.7µM*
O=C1c2[nH]nc(-c3ccccc3O)c2C(c2ccc(F)cc2)N1Cc1ccco1 (stereo not given),?,-0.9%[57.1 µM],-3.9%[57.1 µM],4.4,-5.1%,-10.0%,-6.8,5.3%,39.8µM*
Cc1cccc(-c2cc(C(=O)Nc3cccc(C)n3)c3ccccc3n2)c1,.,.,.,-0.1,.,.,.,.,.
CCN1C(=O)[C@H]2[C@@H](c3ccc(-c4ccc(OC)cc4)c(OC)c3)N3CCCC[C@@]3(C(=O)OC)[C@H]2C1=O,?,11.2%,0.9%,1.2,-0.7%,.,5.5,-4.9%,12.6µM*
O=C(CCl)N1CCN(S(=O)(=O)c2ccc3c(c2)CCC3)CC1,46.5µM*,?,-0.7%,0.8,8.5%,.,-5.6,-24.3%,28.2µM*
Cc1ccc(SC(CC(=O)c2ccc(F)cc2)C(=O)O)cc1 (stereo not given),-2.6%,?,11.1%[57.1 µM],-0.3,-11.7%,.,.,.,.
CC1(c2ccccc2)O[C@@H]2C[C@H]3[C@@H]4CCC5=CC(=O)C=C[C@]5(C)[C@@]4(F)[C@@H](O)C[C@]3(C)[C@]2(C(=O)CO)O1 (stereo not given in full),29.3µM*,8.7%,-7.6%,-4.1,0.0%,5.3%,-6.4,-13.9%,5.01µM*
O=C(C1CCCN(Cc2ccc(F)cc2)C1)N1CCCCC1 (stereo not given),-11.8%,12.6%,8.2%,-18.9,-3.2%,.,.,.,.
CCn1nc(-c2ccc(C)c(S(=O)(=O)NCc3ccc(C)cc3)c2)c2c(c1=O)CCCC2,.,.,.,1.8,.,.,.,.,.
SMILES,mIDH1 inhibitor,rTrxR1 inhibitor,TrxR1 substrate,LDHA inh,GLS inh,PKM2 act,IDH1 autofl,WT IDH1 inh,mIDH1 confirm
CCC(=O)Nc1ccc2oc(-c3cccc4c(Cl)cccc34)nc2c1,.,.,.,0.4,.,.,.,.,.
CCOC(=O)CSC1=C(C#N)C(c2ccccc2OCC)C(C#N)C(=O)N1 (stereo not given),46.5µM*,-13.5%,-4.9%,-24.4,-9.5%,0.7%,-0.8,84.1%,50.1µM*
CC(C)CC(=O)Nc1nn2c(C(C)C)nnc2s1,.,.,.,-0.6,.,.,.,.,.
COc1ccc2cc(C(=O)Nc3cc(C)ccn3)c(C)nc2c1,.,.,.,-4.4,.,.,.,.,.
Cc1ccc(C2c3c(-c4cc(C)ccc4O)n[nH]c3C(=O)N2Cc2ccco2)cc1 (stereo not given),35.5µM*,7.1%,-12.2%,10.8,-1.2%,.,-3.7,-4.4%,44.7µM*
O=C(COc1ccccc1/C=C\c1[nH]c(=O)[nH]c(=O)c1[N+](=O)[O-])Nc1ccccc1,41.4µM*,?,-6.0%,-7.5,?,8.3%,-1.0,?,39.8µM*
COc1cc(C2(c3ccc(O)c(OC)c3)C(=O)Nc3c(Br)cc(Br)cc32)ccc1O,52.1µM*,27.6%,0.5%,-2.4,22.7%,.,-0.4,?,39.8µM*
CCOC(=O)C1CCCN(C(=O)C2CCN(S(=O)(=O)c3ccc4c(ccn4CC)c3)CC2)C1 (stereo not given),.,.,.,3.1,.,.,.,.,.
